# Many of the other results were omitted from the sample, so hits are more common in it than they were.
# ST2 inh = blocks human ST2 binding to IL-33; AlphaLISA ST2-Fc/biotin-IL-33 interaction, 1 h; 2.3% of 78,000 active; AID 1259354; inhibition, % for hits at 17 µM; Q01638; in the data active = inhibition above about 30%
# Target sequence (Q01638 whole entry, looked up): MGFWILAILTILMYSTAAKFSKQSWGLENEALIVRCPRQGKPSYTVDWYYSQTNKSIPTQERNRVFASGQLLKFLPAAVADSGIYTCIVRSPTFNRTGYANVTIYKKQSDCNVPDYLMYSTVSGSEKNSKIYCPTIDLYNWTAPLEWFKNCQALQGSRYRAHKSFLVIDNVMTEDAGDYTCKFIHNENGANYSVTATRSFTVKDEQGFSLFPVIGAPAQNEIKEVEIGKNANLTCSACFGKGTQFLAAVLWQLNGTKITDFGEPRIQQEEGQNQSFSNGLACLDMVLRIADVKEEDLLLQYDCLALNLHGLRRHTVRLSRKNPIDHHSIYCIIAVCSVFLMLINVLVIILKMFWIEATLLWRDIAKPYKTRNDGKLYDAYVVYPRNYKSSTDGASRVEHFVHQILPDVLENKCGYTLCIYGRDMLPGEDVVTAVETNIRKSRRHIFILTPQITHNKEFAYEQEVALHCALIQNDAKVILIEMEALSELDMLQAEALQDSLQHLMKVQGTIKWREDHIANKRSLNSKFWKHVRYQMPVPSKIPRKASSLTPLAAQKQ
# * = called active by the depositor; i = inactive.
SMILES,ST2 inh
Clc1ccc(CN2CCN(c3ccccc3)CC2)c(Cl)c1,91%*
CCCCNC(=O)c1oc2ccc(S(=O)(=O)N3CC(C)CC(C)C3)cc2c1C (stereo not given),i
O=c1c(-c2ccc(Cl)cc2)ccc2n1C[C@@H]1CNC[C@H]2C1,i
CSc1ccc(-c2ccc(=O)n3c2[C@@H]2C[C@@H](CN(C(=O)c4ccc(C#N)cc4)C2)C3)cc1,i
Nc1n[nH]c(-c2nc(N)n[nH]2)n1,i
COC(=O)c1ccc(NC(=O)c2cccn(Cc3ccc(Br)cc3)c2=O)cc1,i
CCC(CC)c1cc([C@H]2CN3CC[C@H]2C[C@@H]3CNC(=O)NC(C)C)nc(-c2ccncc2)n1,i
Cc1cccc(N=Cc2c(C)nn(-c3ccccc3)c2[Se])c1,i
O=C(O)c1[nH]c2ccc(Cl)cc2c1CC(=O)N1CCN(C2CCCCC2)CC1,i
COc1cc(/C=C/c2nc3ccccc3c(=O)n2-c2ccccc2OC)ccc1O,i
O=[N+]([O-])c1cc(Cl)ccc1N1CCN(Cc2ccccc2)CC1,31%*
O=[N+]([O-])c1ccc(N2CCN(Cc3ccc(Cl)cc3)CC2)cc1,i
O=[N+]([O-])c1ccc(N2CCN(Cc3ccc(F)c(Br)c3)CC2)cc1,31%*
Cc1cc(Br)c2[nH]cc(CCN)c2c1,i
CC(=O)N1C[C@@H]2C[C@H](C1)c1ccc(N)c(=O)n1C2,i
O=c1c2ccccc2nc(Cc2ccccc2)n1-c1ccccc1,i
O=C1c2no[n+]([O-])c2C(=O)c2c1no[n+]2[O-],i
COc1cc(OC)c(CN2CCN(C)CC2)cc1Br,i
N#CC1=C(N)Oc2n[nH]c(C(F)(F)F)c2C1c1ccc(F)cc1 (stereo not given),i
O=c1c2ccccc2nc(/C=C/c2ccc(O)cc2)n1-c1cccc([N+](=O)[O-])c1,34%*
Cc1c(C(=O)N2CCC3(CC2)OCCO3)oc2ccc(S(=O)(=O)N3CCC(C)CC3)cc12,i
CSCC(=O)N1C[C@@H]2C[C@H](C1)c1ccc(-c3ccccc3CN3CCOCC3)c(=O)n1C2,i
COc1ccc(N2CCN(Cc3ccc(C)cc3)CC2)cc1,33%*
CCOc1cc(C(c2c(O)c3ccccc3oc2=O)c2c(O)c3ccccc3oc2=O)ccc1O,i
Cc1cc(Cl)ccc1OCCCC(=O)O,i
SMILES,ST2 inh
C=CCN(C)C(=O)[C@H]1CN2CCC1C[C@@H]2Cn1cc(-c2cccc(N)c2)nn1 (stereo not given in full),i
Cc1ccc(CN2CCN(c3ccc(Cl)cc3)CC2)cc1,i
CCN1CCN(Cc2cc(C)ccc2C)CC1,i
Cc1ccc(S(=O)(=O)NC[C@H]2C[C@@H]3CCN2C[C@@H]3CN2CCN(c3ccc(F)cc3)CC2)cc1,i
CN1CCc2nc(N)c(C#N)c(-c3ccc(Br)cc3)c2C1,34%*
CN(N=O)c1ccc(O)c(O)c1,69%*
CC(NC(=O)C(Cl)(Cl)Cl)c1ccccc1 (stereo not given),i
CCOC(=O)c1c(C)n(C2CCCCC2)c2ccc(O)cc12,i
CN(C)c1ccc(CN2CC=C(c3ccc(F)cc3)CC2)cc1,40%*
COc1c[nH]c(CN2C[C@H]3C[C@H](O)[C@H](O)C[C@H]3C2)cc1=O,i
O=C(NCc1ccc2c(c1)OCO2)[C@H]1CN2CCC1C[C@@H]2Cn1cc(-c2ccccn2)nn1 (stereo not given in full),i
CC1CCN(C[C@H]2CN3CC[C@H]2C[C@@H]3CNC(=S)NCCN2CCOCC2)CC1,i
COCCC(=O)N1C[C@@H]2C[C@H](C1)c1ccc(NC(=O)Nc3cccc(F)c3)c(=O)n1C2,i
CN(C)Cc1cn(C[C@H]2C[C@@H]3CCN2C[C@@H]3C(=O)N(C)C)nn1,i
O=c1cccc2n1C[C@H]1C[C@@H]2CN(C[C@H]2CN3CC[C@H]2C[C@@H]3CNC(=S)Nc2ccccc2)C1,i
CCNC(=O)NC[C@H]1C[C@@H]2CCN1C[C@@H]2c1cc(-c2cccs2)nn1C,i
Cn1cc(C=C2C(=O)NC(=O)NC2=O)c2ccccc21,35%*
CCN1CCN(Cc2ccc(OC)c(C)c2C)CC1,i
Cn1nc(-c2cccs2)cc1[C@H]1CN2CC[C@H]1C[C@@H]2CNC(=O)N1CCOCC1,i
O=C(NC1CCCCC1)N1C[C@@H]2C[C@H](C1)c1ccc(-c3cc4ccccc4s3)c(=O)n1C2,i
